This note sets out measurements from PubChem BioAssay.

Assay [1] relates to TRPC4 beta (transient receptor potential cation channel C4), mouse. The assay can be described thus: TRPC4 cation channel opening, retest – cell-based, Fluo4 calcium, HEK293 TRPC4beta/mu-opioid, duplicates, 10 µM, confirmation (AID 2426;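 active = fluorescence ratio normalized to control raised more than 50% in primary screen plus both repeat runs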;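 note: percent rise of integrated ratio over buffer wells lacking compound which define 0%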). Particulars: Fluo4 calcium fluorescence, at 10 µM; stronger effect = higher value.
Assay [2] deals with transient receptor potential cation channel C4 beta (TRPC4), mouse. Put plainly: TRPC4 cation channel opening, second retest – cell-based, second round, Fluo4, HEK293 TRPC4beta/mu-opioid, 1 µM, confirmation (AID 2461;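 active = primary screen active and over 50% activation in each of two duplicate runs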;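 for activation: 0% = wells without test compound as baseline of integrated fluorescence ratio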). The following applies: Fluo4 calcium fluorescence, at 1 µM; stronger effect = higher value.
Assay [3] has as its system TRPC4 (transient receptor potential cation channel C4 beta), mouse. Put plainly: potentiation of DAMGO EC20 TRPC4 response – cell-based, second round, Fluo-4, HEK293 TRPC4beta/mu-opioid, 1 µM, confirmation (AID 2554;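 active = primary screen hit whose fluorescence ratio, in both repeats, exceeds the weak agonist control mean by 3 SD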). The following applies: DAMGO EC20, Fluo-4 calcium flux, at 1 µM; stronger effect = higher value. A general note: Calcium assays in cells follow changes in intracellular calcium, usually with a dye or a luminescent sensor.

Assay [4] concerns TRPC4 beta (transient receptor potential cation channel C4), mouse. The assay can be described thus: potentiation of DAMGO EC20 TRPC4 response – cell-based, Fluo-4, HEK293 TRPC4beta/mu-opioid, confirmation (AID 2555;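 active = primary screen hit whose calcium fluorescence ratio, in both repeats, exceeds the weak agonist control mean by 3 SD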). Particulars: DAMGO EC20, Fluo-4 calcium flux, at 10 µM; stronger effect = higher value.
Assay [5] deals with Short transient receptor potential channel 4 (Mus musculus) (UniProt Q9QUQ5). Put plainly: blockers of DAMGO-evoked TRPC4 calcium flux – cell-based, Fluo4, HEK293 TRPC4beta/mu-opioid, confirmation (AID 2636;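 active = calcium signal cut by more than 3 SD below the full-agonist control yet still positive, in both repeats and the earlier primary screen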). Particulars: at 10 µM; stronger effect = higher value.
Assay [6] has the same target. Put plainly: blockers of DAMGO-evoked TRPC4 calcium flux – cell-based, second round, Fluo4, HEK293 TRPC4beta/mu-opioid, 1 µM, confirmation (AID 2637;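 active = calcium signal ratio cut to more than 3 SD under the fully stimulated control mean yet still positive, in both repeats and the primary screen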;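 for inhibition: percent of integrated ratio relative to wells lacking test compound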). The following applies: at 1 µM; stronger effect = higher value.
The target is the same in assay [7]. Put plainly: potentiation of DAMGO-evoked TRPC4 calcium signal – cell-based, HEK293 TRPC4/mu-opioid, Fluo-4 calcium, EC20 DAMGO, dose response (AID 434941;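 active = earlier screen potentiator hit that boosts the TRPC4 ion channel at some dose, with a dose response; inactive = no potentiation, no dose response, or not a prior hit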;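 note: calcium entry triggered by an EC20 dose of DAMGO at the co-expressed mu-opioid receptor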).
Assay [8] deals with Short transient receptor potential channel 6 (Mus musculus) (UniProt Q61143). The assay can be described thus: TRPC6 blockade by TRPC4 inhibitor hits – cell-based, HEK293, membrane potential dye, duplicate, selectivity assay for TRPC4 inhibitor project, confirmation (AID 434948;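 active = active in primary screen and both duplicates, each dropping signal beyond three positive-control SD with fluorescence still positive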). The following applies: HEK293 TRPC6, membrane potential dye fluorescence, at 10 µM, stimulated with maximal-effect acetylcholine; stronger effect = higher value.

The target is the same in assay [9]. The assay can be described thus: TRPC6 opening by TRPC4 activator hits – cell-based, HEK293, membrane potential dye, duplicate, selectivity assay for TRPC4 activator project, confirmation (AID 434950;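 active = membrane potential signal rise above negative control mean plus 3 SD in both duplicates, also active in the earlier TRPC4 screen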;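 for activation: 0% = buffer only wells and 100% = acetylcholine maximal-effect wells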). Particulars: HEK293 TRPC6, membrane potential fluorescence, at 10 µM; activation: stronger effect = higher value; outcome: activation.
The target is the same in assay [10]. The assay can be described thus: positive modulators of mouse TRPC6 channel – HEK293 cells, membrane potential dye, duplicate, selectivity assay for TRPC4 potentiator project, confirmation (AID 434952;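 active = compound raising the membrane signal above positive-control mean plus 3 SD in both repeats, and a primary screen hit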). Particulars: HEK293 TRPC6, membrane potential dye fluorescence, at 10 µM, maximal acetylcholine added after compound; stronger effect = higher value.
In assay [11] the target is Short transient receptor potential channel 4 (Mus musculus) (UniProt Q9QUQ5). Put plainly: calcium flux activators in TRPC4/5HT1a cells, counter-screen for TRPC4 activator project, cell-based, second counter screen, HEK293 TRPC4/5HT1a, Fluo-4 (AID 434977;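 active = calcium signal rise above buffer-control mean plus 5 SD in both duplicates, and also a hit in the primary screen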;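 note: plate controls were assay buffer for no effect and maximal serotonin response for full effect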). The following applies: Fluo-4 calcium flux, at 10 µM; stronger effect = higher value.
Assay [12] can be described thus: serotonin-gated TRPC4 signal block – cell-based, second counter screen, HEK293 TRPC4/5HT1a, Fluo-4, counter-screen for TRPC4 inhibitor project, confirmation (AID 434978;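 active = primary screen active whose calcium signal fell more than 3 SD beyond the full-serotonin control mean in both duplicate plates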;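 for outcome: serotonin given first at submaximal then at maximal dose after compound preincubation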). The following applies: Fluo-4 calcium flux, at 10 µM, serotonin added to trigger calcium flux; stronger effect = higher value. (Counterscreens check selectivity or assay interference.)
In assay [13] the test system is TRPC4 (mouse), co-expressed with 5HT1a in HEK293. The assay can be described thus: enhancement of serotonin-evoked TRPC4 response – cell-based, second counter screen, HEK293 TRPC4/5HT1a, Fluo-4, counter-screen for TRPC4 potentiator project, confirmation (AID 434979;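 active = signal rise over 3 SD above mean of control wells given weak agonist, in both repeats and first screen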). The following applies: Fluo-4 calcium flux, at 10 µM, serotonin added at its EC20 dose; stronger effect = higher value.

The nature of assay [14]: nonspecific calcium rise without TRPC4 – cell-based, HEK293 mu-opioid receptor line, counter-screen for TRPC4 activator project, confirmation (AID 449723).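 Note: counter screen cells carry the mu-opioid receptor alone and lack TRPC4.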 Particulars: HEK293 mu-opioid cells, Fluo-4 calcium fluorescence, at 10 µM; stronger effect = higher value.
The nature of assay [15]: nonspecific potentiation of DAMGO calcium response – cell-based, HEK293 mu-opioid receptor line, counter-screen for TRPC4 allosteric potentiator project, confirmation (AID 449724;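 active = calcium signal rise more than 3 SD above the low-dose agonist control mean, in both duplicate plates and the primary screen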;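 note: HEK293 cells carrying mu-opioid receptor only with no TRPC4 channel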). Particulars: HEK293 mu-opioid receptor cells, Fluo-4 calcium flux, at 10 µM, compound added before EC20 DAMGO stimulus; stronger effect = higher value.
For assay [16], the target named is Short transient receptor potential channel 4 (Mus musculus) (UniProt Q9QUQ5). Put plainly: block of DAMGO-driven TRPC4 calcium entry – cell-based, HEK293 TRPC4/mu-opioid, Fluo-4 calcium, dose response (AID 434942;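 active = primary screen inhibitor hit that blocks the TRPC4 channel at some tested dose, yielding a dose curve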).
Assay [17] is described as follows: nonspecific flux increase, KCNQ1-free cells – parental CHO cells, counter-screen for KCNQ1 potentiator project (AID 493006;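 active = duplicate-averaged activation above buffer control mean plus 5 SD of those controls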;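 for activation: fluorescence ratio of max minus min over baseline after K+ and Tl+ depolarization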). The following applies: parental CHO-K1 cells, FluxOR thallium flux, at 10 µM; stronger effect = higher value.
Assay [18] addresses Potassium voltage-gated channel subfamily KQT member 1 (Homo sapiens) (UniProt P51787). The assay can be described thus: enhancement of KCNQ1 channel thallium flux – FluxOR thallium flux, CHO cells, duplicates, confirmation (AID 493007;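 active = potentiation averaged over duplicate wells exceeding buffer-only control mean by more than 3 SD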;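 for outcome: cells depolarized by a potassium plus thallium sulfate stimulus after compound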;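 for potentiation: 0% = buffer-only wells and 100% = R-L3 activator control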). Particulars: KCNQ1 cell line, FluxOR thallium flux fluorescence, at 10 µM; stronger effect = higher value, % of reference activator effect, buffer zero.

Assay [19] has the same target. The assay can be described thus: KCNQ1 activators by electrophysiology – IonWorks patch clamp, KCNQ1-CHO cells, orthogonal assay for KCNQ1 potentiator project, confirmation (AID 493184;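 active = current rise at least 3 SD above the untreated control mean in each of two repeat wells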). Particulars: automated patch clamp current, at 10 µM; stronger effect = higher value.
Assay [20] concerns the target Potassium voltage-gated channel subfamily KQT member 2 (Rattus norvegicus) (UniProt O88943). The assay can be described thus: KCNQ2 thallium flux enhancement – KCNQ2-CHO-K1 cells, selectivity assay for KCNQ1 potentiator project (AID 493009;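 active = mean duplicate potentiation above the buffer control mean plus 5 SD of buffer wells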;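 note: assay conditions were tuned for KCNQ1 rather than KCNQ2 modulators; signal is max minus min fluorescence divided by baseline after thallium stimulus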). The following applies: FluxOR thallium flux fluorescence, at 10 µM; stronger effect = higher value, scaled: buffer 0, activator control 100.

For some of these results: Potency and affinity values are given separately. Calls of active or inactive are those of the source.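 Rule for the calls, unless noted: active = hit in primary screen, with calcium signal over 5 SD above buffer well mean in both duplicates; inactive = the rest.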

Chain of Potassium voltage-gated channel subfamily KQT member 2 (Rattus norvegicus) (O88943 whole entry, looked up): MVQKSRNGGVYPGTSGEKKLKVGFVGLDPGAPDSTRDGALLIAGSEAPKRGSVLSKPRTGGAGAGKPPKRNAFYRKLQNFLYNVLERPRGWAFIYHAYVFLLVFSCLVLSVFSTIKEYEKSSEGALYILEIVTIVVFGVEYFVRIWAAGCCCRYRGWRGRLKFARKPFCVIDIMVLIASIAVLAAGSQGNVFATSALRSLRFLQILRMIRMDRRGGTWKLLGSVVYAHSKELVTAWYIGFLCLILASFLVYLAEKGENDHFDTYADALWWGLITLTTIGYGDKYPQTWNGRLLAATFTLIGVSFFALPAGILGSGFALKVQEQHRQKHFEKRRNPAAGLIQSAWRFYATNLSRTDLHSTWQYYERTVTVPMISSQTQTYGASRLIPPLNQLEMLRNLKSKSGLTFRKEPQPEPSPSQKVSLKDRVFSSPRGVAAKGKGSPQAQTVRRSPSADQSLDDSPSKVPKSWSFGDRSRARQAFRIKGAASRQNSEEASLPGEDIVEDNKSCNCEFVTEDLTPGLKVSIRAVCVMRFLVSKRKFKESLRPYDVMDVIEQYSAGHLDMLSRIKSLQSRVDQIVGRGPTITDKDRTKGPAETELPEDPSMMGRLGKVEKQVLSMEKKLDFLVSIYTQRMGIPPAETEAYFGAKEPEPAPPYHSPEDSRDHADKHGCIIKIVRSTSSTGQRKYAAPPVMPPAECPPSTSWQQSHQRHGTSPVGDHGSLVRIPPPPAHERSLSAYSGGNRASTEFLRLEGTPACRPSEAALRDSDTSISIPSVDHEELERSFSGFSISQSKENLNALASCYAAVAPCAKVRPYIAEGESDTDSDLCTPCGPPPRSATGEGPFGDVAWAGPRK
Chain of Short transient receptor potential channel 6 (Mus musculus) (Q61143 whole entry, looked up): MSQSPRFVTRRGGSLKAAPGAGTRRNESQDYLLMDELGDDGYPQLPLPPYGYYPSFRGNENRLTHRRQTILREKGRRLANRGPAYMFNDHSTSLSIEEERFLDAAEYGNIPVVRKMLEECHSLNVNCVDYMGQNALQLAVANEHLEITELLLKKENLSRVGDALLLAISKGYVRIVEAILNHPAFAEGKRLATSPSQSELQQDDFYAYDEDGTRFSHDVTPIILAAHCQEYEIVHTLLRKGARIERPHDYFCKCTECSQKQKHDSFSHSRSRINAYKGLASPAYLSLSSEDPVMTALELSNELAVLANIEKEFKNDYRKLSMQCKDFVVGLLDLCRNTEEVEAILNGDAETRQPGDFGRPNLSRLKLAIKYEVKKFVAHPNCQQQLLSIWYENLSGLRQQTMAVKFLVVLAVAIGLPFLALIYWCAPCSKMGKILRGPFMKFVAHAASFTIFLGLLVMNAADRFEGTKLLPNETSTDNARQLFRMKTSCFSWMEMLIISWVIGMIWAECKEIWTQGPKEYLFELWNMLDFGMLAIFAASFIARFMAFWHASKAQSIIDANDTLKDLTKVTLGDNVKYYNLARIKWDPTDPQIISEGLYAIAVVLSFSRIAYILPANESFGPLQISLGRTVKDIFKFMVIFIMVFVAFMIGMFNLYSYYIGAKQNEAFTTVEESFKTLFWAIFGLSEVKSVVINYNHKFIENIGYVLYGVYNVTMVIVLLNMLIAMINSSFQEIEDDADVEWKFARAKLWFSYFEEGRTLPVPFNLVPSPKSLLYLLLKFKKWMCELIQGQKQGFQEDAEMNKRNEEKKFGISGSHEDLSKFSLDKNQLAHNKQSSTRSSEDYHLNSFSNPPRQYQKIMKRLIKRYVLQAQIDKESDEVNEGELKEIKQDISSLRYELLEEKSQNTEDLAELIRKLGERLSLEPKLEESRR
Chain of Potassium voltage-gated channel subfamily KQT member 1 (Homo sapiens) (P51787 whole entry, looked up): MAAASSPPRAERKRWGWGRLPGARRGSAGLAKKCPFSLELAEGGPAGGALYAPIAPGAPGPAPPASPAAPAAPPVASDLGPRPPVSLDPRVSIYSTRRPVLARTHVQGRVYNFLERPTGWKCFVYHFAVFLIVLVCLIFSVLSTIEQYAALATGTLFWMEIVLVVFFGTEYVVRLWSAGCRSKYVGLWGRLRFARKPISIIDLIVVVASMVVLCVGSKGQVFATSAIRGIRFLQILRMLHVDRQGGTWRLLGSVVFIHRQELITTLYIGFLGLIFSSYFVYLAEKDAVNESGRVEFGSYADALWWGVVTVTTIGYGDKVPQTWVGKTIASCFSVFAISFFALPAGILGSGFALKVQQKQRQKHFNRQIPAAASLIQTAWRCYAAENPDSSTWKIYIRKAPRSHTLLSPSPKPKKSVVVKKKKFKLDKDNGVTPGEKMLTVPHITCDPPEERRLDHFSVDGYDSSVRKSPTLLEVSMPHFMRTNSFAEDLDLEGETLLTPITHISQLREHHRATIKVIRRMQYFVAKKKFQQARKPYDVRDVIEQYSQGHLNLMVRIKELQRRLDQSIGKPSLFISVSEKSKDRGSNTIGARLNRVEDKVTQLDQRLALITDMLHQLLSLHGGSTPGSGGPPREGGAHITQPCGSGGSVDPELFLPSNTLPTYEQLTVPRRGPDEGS
Chain of Short transient receptor potential channel 4 (Mus musculus) (Q9QUQ5 whole entry, looked up): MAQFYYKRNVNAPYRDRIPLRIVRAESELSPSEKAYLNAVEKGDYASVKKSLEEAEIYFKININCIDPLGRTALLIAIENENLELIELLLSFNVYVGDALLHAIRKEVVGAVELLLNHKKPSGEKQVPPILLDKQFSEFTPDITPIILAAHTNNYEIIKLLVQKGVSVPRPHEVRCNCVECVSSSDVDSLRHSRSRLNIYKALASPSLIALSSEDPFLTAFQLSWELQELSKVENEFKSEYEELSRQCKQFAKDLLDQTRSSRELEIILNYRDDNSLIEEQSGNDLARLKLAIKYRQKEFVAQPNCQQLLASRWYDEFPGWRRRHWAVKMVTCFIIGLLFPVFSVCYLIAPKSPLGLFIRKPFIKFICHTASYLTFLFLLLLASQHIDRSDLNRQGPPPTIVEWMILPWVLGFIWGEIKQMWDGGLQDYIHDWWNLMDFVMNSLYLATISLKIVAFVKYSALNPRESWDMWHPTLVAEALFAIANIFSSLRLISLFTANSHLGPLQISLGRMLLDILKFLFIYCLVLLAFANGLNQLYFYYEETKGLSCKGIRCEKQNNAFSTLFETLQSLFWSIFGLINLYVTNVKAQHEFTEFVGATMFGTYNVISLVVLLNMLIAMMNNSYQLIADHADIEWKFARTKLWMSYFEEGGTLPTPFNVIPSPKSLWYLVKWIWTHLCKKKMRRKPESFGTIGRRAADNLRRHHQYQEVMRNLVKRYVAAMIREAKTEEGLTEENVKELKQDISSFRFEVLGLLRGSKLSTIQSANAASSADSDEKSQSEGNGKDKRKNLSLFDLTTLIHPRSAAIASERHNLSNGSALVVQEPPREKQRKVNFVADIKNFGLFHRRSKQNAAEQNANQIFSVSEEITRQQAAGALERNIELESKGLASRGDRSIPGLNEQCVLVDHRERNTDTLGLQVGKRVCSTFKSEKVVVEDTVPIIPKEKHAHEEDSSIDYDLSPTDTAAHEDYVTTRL

As usually defined, the inhibition is the change of the read-out against control, counted positive when it falls. As to `CCOc1ccccc1N(CC(=O)N1CCOCC1)S(=O)(=O)c1ccccc1`, the activation was 155% (active) in [1], 56.5% (active) in assay [9], 94% (active) in [11] and 74.4% (active) in assay [14]. Moreover, the outcome in [2], in assay [3], in [4], in assay [5], in assay [6] and in [7] was inactive. In addition, the molecule was classed as inactive in [8], in [10], in [13] and in assay [15]. In addition, the inhibition in [12] is 16% (active).

Take `O=C(Nc1nnc(-c2cccs2)o1)c1cccc(C(F)(F)F)c1`: the activation was 151% (active) in assay [1], 57.6% (active) in assay [11], 29.9% (active) in assay [14] and 208% (active) in assay [17]. Further, the outcome in assay [2], in [3], in [4], in [5], in [6] and in assay [7] was inactive. The result in [16], in assay [8], in assay [9], in assay [10], in assay [12] and in assay [13] was inactive. Moreover, the result in assay [15] and in assay [19] was inactive. Further, the potentiation in assay [18] is 50% (active).

`Cc1onc(-c2ccccc2)c1C(=O)NNC(=S)NC(=O)c1ccc(Br)cc1`: the figures for the activation in [1], in [11] and in [14] were 263% (active), 190% (active) and 70.7% (active), respectively. Moreover, the outcome in assay [2], in assay [3], in assay [4], in assay [5], in [6] and in assay [7] was inactive. In addition, the outcome in [16], in assay [8], in [9], in assay [10], in assay [12] and in [13] was inactive. Moreover, the outcome in assay [15], in assay [17], in assay [18], in [20] and in assay [19] was inactive.

With `CCCCC(=O)NNC(=S)NC(=O)C(c1ccccc1)c1ccccc1`, the activation was 122% (active) in [1], 42% (active) in assay [9], 96.7% (active) in assay [11] and 31.6% (active) in assay [14]. Further, the result in [2], in [3], in [4], in assay [5], in assay [6] and in assay [7] was inactive. Moreover, the outcome in assay [16], in [8], in assay [10], in [12], in [13] and in assay [15] was inactive. Besides, the result in assay [17], in assay [18], in [20] and in assay [19] was inactive.

Take `COc1ccc(CCN(C)CCN2C(=O)c3ccccc3C2=O)cc1OC`: the values for the activation in assay [1], in [2] and in [11] were 252% (active), 103% (active) and 96.5% (active), respectively. In addition, the outcome in assay [3], in [4], in assay [5], in assay [7], in assay [8] and in assay [9] was inactive. Also, the result in assay [10], in assay [13], in assay [14] and in assay [15] was inactive. Moreover, the results for the inhibition in [6] and in assay [12] were 43% (active) and 1.2% (active), respectively.

With `CC(Oc1ccc(Cl)cc1)C(=O)NNC(=S)NC(=O)c1ccco1` (centres undefined), the results for the activation in assay [1], in assay [11] and in assay [14] were 192% (active), 104% (active) and 29.1% (active), respectively. Further, the result in assay [2], in assay [3], in assay [4], in assay [5], in assay [6] and in [7] was inactive. For the same molecule, the outcome in assay [16], in assay [8], in assay [9], in assay [10], in assay [12] and in assay [13] was inactive. In addition, the outcome in assay [15], in assay [17] and in assay [19] was inactive. Also, the potentiation is 50% (active) in assay [18] and 170% (active) in [20].

Regarding `CN(C)C(CNC(=O)c1ccc2c(c1)S(=O)(=O)c1ccccc1C2=O)c1ccco1` (centres undefined), the activation in [1] was 142% (active); in assay [11], 42.8% (active). For the same molecule, the result in assay [2], in assay [3], in assay [4], in [6], in assay [7] and in assay [8] was inactive. Also, the molecule was classed as inactive in assay [9], in assay [10], in [13], in [14] and in assay [15]. For the same molecule, the inhibition is 67% (active) in assay [5] and 29.5% (active) in assay [12].
